From PubChem BioAssay (NCI) come the findings set out here.

Molecules are shown by their SMILES. Where “and” joins values, the source holds several entries; their conditions need not be identical. Equal entries are not always repeated. The panel holds about 83,000 compounds, 20% with a hit somewhere; the sample as a whole holds those more often.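 How to read the values: 0–100, growth inhibition (40 = 60% inhibited); 0, no net growth; -100 to 0, cell death (-40 = 40% of starting cells died; -100 = all dead).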 Calls of active or inactive are those of the source. The calls were made as follows: active = growth percent below 10; inactive = the rest.

This experiment relates to MDA-MB-468 breast. Kind of experiment: NCI-60 one-dose screen, 48 h (100 = growth as untreated, 0 = no growth, -100 = all killed). The conditions noted are these: 10 µM unless noted.
Consider `Cc1cc2c(-c3nc4ccccn4c3Nc3cccc4ccccc34)c(O)c(O)cc2c(O)c1-c1c(C)cc2c(-c3nc4ccccn4c3Nc3cccc4ccccc34)c(O)c(O)cc2c1O`, for which the growth was 17.4% (inactive). With `COc1cc2cc(Oc3ccc(NC(=O)c4cccc(C(F)(F)F)c4)cc3)c(C)nc2cc1OCCN1CCCCC1`, the growth was 37.6% (inactive). For `c1ccc(CCCCc2ccc3ccccc3n2)cc1`, the growth is 111% (inactive).

Take `CC1(C)CC[C@]2(C(=O)O)CC[C@]3(C)C(=CC[C@@H]4[C@@]5(C)C/C(=C/c6cccnc6)[C@H](O)C(C)(C)[C@@H]5CC[C@]43C)[C@@H]2C1`: the growth is 4.01% [100 µM] (active).

Turning to `C=C(C)[C@@H]1C[C@@H]2Cc3cc(F)ccc3N1O2`, the growth was 104% (inactive). `COc1cc(-c2nn(-c3cccc(NC(=O)CN4CCOCC4)c3)cc2-c2cccnc2)ccc1Cl`: the growth was 74.9% (inactive). In the case of `O=CNc1c(Cl)cc2c(c1Cl)Cc1cc([N+](=O)[O-])ccc1-2`, the growth was -3.02% (active). For the molecule `CNC(=O)c1ccccc1Sc1ccc2c(/C=C/c3ccccn3)n[nH]c2c1`, the growth was 28% (inactive). Take `O=[N+]([O-])c1ccc(NC(=S)NNC(=S)Nc2ccc(F)cc2)cc1`: the growth is 74.6% (inactive). Take `N#C/C(C(=O)c1ccccc1)=C1/C(=O)Nc2ccc(Br)cc21`: the growth was 102% (inactive). `COc1cccc(N2CCN(c3ncnc4c3[nH]c3ccc(F)cc34)C[C@H]2C)c1`: the growth was 27.5% (inactive).

In the case of `Cc1nn(-c2ccc(F)cc2)c2ncnc(Nc3ccc(NC(=O)Nc4ccc(Cl)c(C(F)(F)F)c4)cc3)c12`, the growth was -2.58% (active). `N#Cc1cccc(F)c1`: the growth was 111% (inactive).

For `CC1(C)C(N)=Nc2cc(OCCCN3Cc4ccccc4C3)c(OCC3CC3)cc21`, the growth was 47.3% (inactive). Turning to `CCN(CC)c1ccc2cc(C(=O)NCCOCCOCCOCCn3cc(CCC(=O)Nc4ccc(C(=O)c5ccc(NC(=O)OC(C)(C)C)cc5)cc4)nn3)c(=O)oc2c1`, the growth was 51.3% (inactive). The same measure for `Cc1ccc(-c2nc(/C=C3/C(=O)Nc4ccc(F)cc43)c3ccccn23)cc1`: 77.3% (inactive).

As to `Cn1c(N)c(N=Nc2ccc(S(=O)(=O)Nc3nccs3)cc2)c(=O)n(C)c1=O`, the growth is 116% (inactive).

As to `COc1ccc(C(c2cc(OC)c(OC)c(OC)c2)n2ccnc2)cc1O` (stereo not given), the growth is 15.6% (inactive). Consider `O=S(=O)(Nc1ncccn1)c1ccc(NC2Nc3nc4ccccc4nc3S2)cc1` (stereo not given), for which the growth is 95.5% (inactive). As for `Cc1ccc(S(=O)(=O)Nc2ccc3cc([N+](=O)[O-])ccc3c2[N+](=O)[O-])cc1`, the growth was 54% (inactive) and 88.5% (inactive). Take `Cc1csc(NC(c2ccc(Br)cc2)c2c(C)nc3ccccn23)n1` (stereo not given): the growth was 93.5% (inactive). As for `CC1(CO)CCCC1NCCNC1CCCC1(C)CO` (stereo not given), the growth was 104% (inactive) and 95.5% (inactive). Regarding `c1cc[n+](Cc2ccnc3ccccc23)cc1`, the growth is 126% (inactive). As to `CCCCNC(=O)c1ccc2c(c1)nc(-c1ccccc1)n2C1CCCCC1`, the growth was 123% (inactive). As for `O=[N+]([O-])C1CC2C=CC1C2` (stereo not given), the figure is 99.5% (inactive).
